Only some compounds are listed: those with a hit (about 18% of all), similar ones and a draw of the others.
TDP1 cell CPT: qHTS for Inhibitors of human tyrosyl-DNA phosphodiesterase 1 (TDP1): qHTS in cells in presence of CPT; chicken DT40 Tdp1-/-;hTDP1 cells + 20 nM CPT, ATP luminescence, 48 h; Potency, µM (top dose mostly 46.2 µM), for the others: at the highest dose activity change, negative = growth inhibition, actives largely listed as inhibitors; hit rate 12% among 420,000; AID 686979, 2013; further: potency means the concentration at half of the fitted maximal effect; on the % scale 0 is the no-effect control and ±100 the full control effect; nearly all actives have a fitted effect of over 55% in size
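Chicken DT40 Tdp1-/- cells stably complemented with human TDP1 were seeded at 400 cells/well in medium containing 20 nM camptothecin, exposed to pin-transferred compounds, and grown at 37 °C for at least 48 hr. Viability was read as ATP luminescence.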
TDP1 block: qHTS Assay for Inhibitors of Tyrosyl-DNA Phosphodiesterase (TDP1); recombinant TDP1, AlphaScreen DNA substrate cleavage; Potency, µM (highest dose often 130 µM), for the others: at the top dose activity change, negative = inhibition, hits mostly inhibitors; hit rate 0.28% among 350,000; further: potency means the concentration at half of the fitted maximal effect; on the % scale 0 is the no-effect control and ±100 the full control effect; nearly all actives have a fitted effect of over 40% in size
Target sequence (Q9NUW8 whole entry, looked up): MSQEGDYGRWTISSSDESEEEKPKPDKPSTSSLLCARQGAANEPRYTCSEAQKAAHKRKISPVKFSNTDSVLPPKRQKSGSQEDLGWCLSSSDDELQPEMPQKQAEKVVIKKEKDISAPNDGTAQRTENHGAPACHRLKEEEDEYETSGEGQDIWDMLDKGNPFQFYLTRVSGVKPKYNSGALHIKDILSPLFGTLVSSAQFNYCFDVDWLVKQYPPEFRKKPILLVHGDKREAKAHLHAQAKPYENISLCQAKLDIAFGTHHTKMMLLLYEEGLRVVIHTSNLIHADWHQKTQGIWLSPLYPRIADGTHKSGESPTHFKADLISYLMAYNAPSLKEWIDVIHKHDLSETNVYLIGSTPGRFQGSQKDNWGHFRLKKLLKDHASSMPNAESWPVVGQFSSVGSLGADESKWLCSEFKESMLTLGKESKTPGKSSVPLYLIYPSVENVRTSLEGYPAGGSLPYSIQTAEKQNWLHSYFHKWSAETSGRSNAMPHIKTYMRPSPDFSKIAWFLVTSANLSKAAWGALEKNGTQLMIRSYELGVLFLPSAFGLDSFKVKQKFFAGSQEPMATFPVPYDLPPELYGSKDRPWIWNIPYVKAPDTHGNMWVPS
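Here, a 5' biotin and 3' phosphotyrosine-FITC DNA oligonucleotide reports Tdp1 activity: intact substrate bridges AlphaScreen beads, while cleavage leaves a 3' phosphate and drops signal. All incubations at room temperature.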
TDP1 cell noCPT: qHTS for Inhibitors of human tyrosyl-DNA phosphodiesterase 1 (TDP1): qHTS in cells in absence of CPT | Potency, µM (doses to about 46.2 µM), for the others: at the highest dose activity change, negative = growth inhibition, most hits filed as inhibitors | hit rate 15% among 420,000 | DT40 Tdp1-/- hTDP1 cells, no CPT, ATP luminescence, 48 h; further: potency means the concentration at half of the fitted maximal effect; on the % scale 0 is the no-effect control and ±100 the full control effect; nearly all actives have a fitted effect of over 55% in size
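Readout: luminescence from CellTiter-Glo after 30 min in the dark at RT. Cells: DT40 Tdp1-/- with stable hTDP1, 400/well. Exposure: compounds alone, ≥48 hr, 37 °C.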
HepG2 tox: qHTS for Inhibitors of TGF-b: Cytotox Counterscreen. HepG2 CAGA-GFP viability, ATP luminescence, 18 h. Potency, µM (highest dose often 46.1 µM), inactives show at the highest dose activity change, negative = cytotoxicity, hits mostly cytotoxic. hit rate 0.76% among 410,000; further: potency means the concentration at half of the fitted maximal effect
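CellTiter-Glo luminescence gave cytotoxicity after 18 hours at 37 degrees C. The cells were HepG2 CAGA-GFP in 1% FBS DMEM, stimulated with 500 pg/mL TGF-beta after compound addition. %Activity was normalised to no-cell wells (complete cell-killing) and DMSO (no toxicity), and curves were fitted and classified.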
TGFb inhibitor: qHTS for Inhibitors of TGF-b | HepG2 CAGA-GFP TGF-b/SMAD3 reporter, GFP fluorescence, 18 h; TGF-beta stimulated, 500 pg/mL final | Potency, µM (titrated, usually from 46.1 µM), for inactives: at the top dose activity, negative = inhibition, actives largely listed as inhibitors | hit rate 1.2% among 410,000; further: potency means the concentration at half of the fitted maximal effect; on the % scale 0 is the no-effect control and ±100 the full control effect; nearly all actives have a fitted effect of over 65% in size
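TGF-beta reporter screen: HEPG2 CAGA-GFP, 1% FBS, 500 pg/mL TGF-beta final, 18 h; per-cell GFP summed per well; curves fitted and categorized by class.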
IL1B secr inh: qHTS for Inhibitors of Inflammasome Signaling: IL-1-beta AlphaLISA Primary Screen; THP-1 LPS/ATP IL-1B secretion, AlphaLISA, 16 h; active compounds read low; activity change, % at 57.5 µM; hit rate 4.7% among 360,000; in the data active means activity change below about -50%; inconclusive means mostly about -30% to -49%; further: on the % scale 0 is the no-effect control and ±100 the full control effect
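THP-1 cells pretreated 1 hr with compounds (up to 57.5 uM final), then stimulated with LPS (250 ng/mL final) plus ATP (1.25 mM final); secreted IL-1B measured by AlphaLISA after 16 hr, decreased signal indicating inhibition.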
An asterisk follows results filed as active; ? = inconclusive; · = no result given; [ ] = another dose, or the depositor's remark. Unless noted, the call rests on the fitted dose curve; in most records, active means well fitted curve in the direction sought with a large enough effect; inconclusive means small, poorly fitted or top-dose-only effect, or another doubt; inactive means no such curve, though single readings can be large; an effect the other way counts as inactive or inconclusive.

SMILES | TDP1 cell CPT | TDP1 block | TDP1 cell noCPT | HepG2 tox | TGFb inhibitor | IL1B secr inh
CCN1CCN(Cc2ccc(NC(=O)c3cc(NC(=O)c4ccc5n[nH]nc5c4)cc(OC)c3)cc2C(F)(F)F)CC1 | 11.9% | 6.2% | -7.2% | 3.2% | ? | 2.5
C#CCNC(=O)c1csc([C@@H]2O[C@H](CO)[C@@H](O)[C@H]2O)n1 | 16.4µM* | · | ? | 1.7% | 31.7% | 13.2
CCCc1c(C(=O)N2CCN(c3ccccc3OC)CC2)cnn1-c1ccccc1 | ? | 2.9% | 18.4µM* | -22.8% | -27.0% | -1.8
OC(CNCCc1ccc(C(F)(F)F)cc1)COc1cccc2ccccc12 (stereo not drawn) | ? | 2.7% | ? | -113.8% | ? | -62.6*
C[C@@H]1CN([C@@H](C)CO)S(=O)(=O)c2ccc(/C=C/c3ccccc3)cc2O[C@@H]1CN(C)Cc1ccc(C(=O)O)cc1 | 16.4µM* | · | 20.6µM* | 15.7% | -3.1% | 15.4
CCCn1c(NC(=O)C2COc3ccccc3O2)nc2ccccc21 (stereo not drawn) | 18.4µM* | 1.1% | 18.4µM* | -3.9% | -13.5% | 5.0
Cc1cc(C)cc(NC(=O)CSc2nc(CSc3ccc(Cl)cc3)cc(=O)[nH]2)c1 | 9.7% | 6.2% | 14.2% | 3.6% | 0.7% | 48.1
COc1ccc(NC(=O)c2nc[nH]c2C(=O)NCCCCCNC(=O)OC(C)(C)C)cc1 | · | -0.1% | · | · | · | ·
Cc1ccc(Cc2c(C3CCCCC3)nc3ccc(C)cn23)cc1 | 18.4µM* | · | 18.4µM* | -55.6% | ? | -52.4*
Cc1csc(NC(=O)C2CC(=O)N(c3ccc(C)c(C)c3)C2)n1 (stereo not drawn) | 0.8% | -6.6% | -24.0% | -6.2% | -3.7% | 28.3
COC(=O)c1cc(S(=O)(=O)N2CCCCCC2)cn1C | -11.1% | 0.6% | -13.2% | -23.0% | 0.3% | 2.4
COc1cccc(C2c3c(ncn(-c4ccccn4)c3=N)Oc3ccc4ccccc4c32)c1 (stereo not drawn) | · | -0.1% | · | · | · | ·
C=CCN=c1scc(-c2ccccc2)n1/N=C/c1ccccn1 | 1.84µM* | 10.5% | 1.3µM* | -11.3% | ? | ?
C[N+]1(C)C2CCC1CC(OC(=O)C(O)c1ccccc1)C2 (stereo not drawn) | -8.2% | -9.6%[56.1 µM] | -1.9% | · | · | ·
Cc1ccc(Cn2c(C3CCCN3c3nc(-c4ccc(F)cc4)cs3)nc3cc(C(=O)NCCCO)ccc32)cc1 (stereo not drawn) | 20.6µM* | · | ? | -19.4% | 1.0% | 1.2
CCCCCc1c(-c2ccc(Br)cc2)ncn1CCc1ccccc1OC | 6.51µM* | · | 4.61µM* | · | · | -82.5*
Cc1cc(C)cc(C(=O)Nc2nnc3n2CCS3)c1 | ? | 1.1% | ? | -14.8% | -1.4% | ·
O=C1C(c2cc(=O)c3ccccc3[nH]2)=C(O)c2ccccc21 | ? | · | ? | -26.6% | -15.7% | ?
CCN(Cc1ccccc1)C(=O)CCc1c(C)nc2c(c(C)nn2-c2ccc(C)c(C)c2)c1C | 3.6% | 1.2% | 15.1% | -0.8% | -29.0% | ·
CCCCCC[n+]1ccccc1/C=C/c1ccc(N(C)C)cc1 | 0.058µM* | · | 0.0517µM* | -32.1% | 93.9% | ?
Cc1cnnc2ccccc12 | 2.4% | · | -4.8% | 5.7% | -15.9% | ·
CC[n+]1ccc(/C=C/c2ccc(N(C)C)cc2)c2ccccc21 | 0.0731µM* | 6.1% | 0.0065µM* | -40.9% | 6.31µM* | -105.9*
Cc1cc(C)c2c(N)c(C(=O)c3ccc(Cl)cc3Cl)sc2n1 | ? | 8.2% | 18.4µM* | -5.4% | -13.2% | -1.5
CCCOc1ccc(C2NC(=O)NC2=O)cc1 (stereo not drawn) | -16.1% | 2.8%[56.1 µM] | 1.0% | -2.3% | 0.0% | 27.1
CCOC(=O)C1(C)CCN1C(=O)c1cc(F)cc(F)c1 (stereo not drawn) | -4.2% | · | -3.9% | -5.8% | -8.6% | 2.5
SMILES | TDP1 cell CPT | TDP1 block | TDP1 cell noCPT | HepG2 tox | TGFb inhibitor | IL1B secr inh
COC(=O)c1sc2nc(C)cc(C)c2c1N | -23.8% | 1.2% | -6.8% | 7.7% | 5.7% | -24.1
COC(=O)c1cc(S(=O)(=O)N2c3ccccc3CC2C)cn1C (stereo not drawn) | 2.9% | 0.4% | ? | -7.8% | -0.8% | 27.6
CN(C(=O)CC1C(=O)NCCN1Cc1ccc(F)c(F)c1)C1CCCCC1 (stereo not drawn) | 2.5% | 7.0% | -2.6% | -4.8% | 17.6% | -5.4
COc1ccc(S(=O)(=O)N(C)C[C@H]2Oc3ccc(NC(=O)Nc4ccc5c(c4)OCO5)cc3C(=O)N([C@H](C)CO)C[C@@H]2C)cc1 | 20.6µM* | 2.4% | ? | 4.6% | 1.4% | 0.0
CN(C)c1ccc(/C=C2\Cc3ccccc3C2=O)cc1 | ? | · | 3.55µM* | -23.0% | 40.9% | ·
COc1ccc(OC)c(CCNC(=O)CCn2c(=O)c3cccn3c3ccc(F)cc32)c1 | ? | 6.5% | ? | 1.5% | -10.0% | ·
Cc1cc(C)c2c(-n3cccc3)c(C(=O)NCC(C)c3ccccc3)sc2n1 (stereo not drawn) | 20.6µM* | 11.4% | 20.6µM* | -20.0% | -18.3% | ·
Cc1cc(C(=O)CN2C(=O)NC(C)(c3ccc(F)c(F)c3)C2=O)c(C)n1C1CC1 (stereo not drawn) | 7.31µM* | · | 5.8µM* | -10.1% | -21.4% | 28.1
O=C(N=Nc1c(O)[nH]c2ccccc12)c1ccco1 | ? | 1.2% | 16.4µM* | -21.9% | 1.1% | ?
Cc1ccc(C)c(CN2C(=O)c3ccccc3S(=O)(=O)c3ccc(C(=O)N4CCCC4)cc32)c1 | ? | 3.5% | ? | -22.6% | · | ·
CC1(C(=O)NS(=O)(=O)c2cccc(F)c2)CCN1C(=O)Cc1ccccc1 (stereo not drawn) | 0.9% | · | 6.6% | 11.8% | 5.4% | 8.3

Screens: PubChem, National Center for Advancing Translational Sciences (NCATS)
